For test [1], the target named is Muscarinic acetylcholine receptor M1 (Homo sapiens) (UniProt P11229). Kind of test: NVS_GPCR_hM1: NovaScreen (NVS) G Protein-Coupled Receptor Assay for human Muscarinic, M1 Receptor (AID 2283270). In outline:
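Actives from a duplicate 25 uM single-point screen were retested in concentration series. Binding measured as displacement of a radioligand from CHO-derived receptor preparation, 1 h incubation, filtration and scintillation counting, analysed as signal loss against DMSO.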

For test [2], the target named is human Dopamine Receptor D4.4 (DRD4.4), DRD4 (gene 1815) (UniProt P21917). The experiment in a line: NVS_GPCR_hDRD4.4: NovaScreen (NVS) G Protein-Coupled Receptor Assay for human Dopamine Receptor D4.4 (DRD4.4) (AID 2283264). The essentials: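 Filter-binding assay with a tritiated or iodinated ligand, cell-free receptor prepared from CHO, 1 hour. Loss of bound radioactivity versus DMSO; single 25 uM duplicate screen, then concentration-response for actives.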

The target of test [3] is human Histamine 1 Receptor (H1), HRH1 (gene 3269) (UniProt P35367). The experiment in a line: NVS_GPCR_hH1: NovaScreen (NVS) G Protein-Coupled Receptor Assay for human Histamine 1 Receptor (H1) (AID 2283268). The essentials: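 Filter-based scintillation detection of radioligand binding to human H1, 1 h incubation; chemicals screened in duplicate at 25 uM, then concentration-response; signal loss relative to DMSO taken as activity.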

In test [4] the target is D(1A) dopamine receptor (Homo sapiens) (UniProt P21728). Kind of test: NVS_GPCR_hDRD1: NovaScreen (NVS) G Protein-Coupled Receptor Assay for human Dopamine Receptor D1 (DRD1) (AID 2283269). In outline: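 Cell-free radioligand binding to human DRD1 from HEK293 membranes, read 1 h after dosing by filter-based scintillation counting. Loss of signal versus DMSO baseline marks displacement. Primary screen at 25 uM single concentration in duplicate; actives followed up in concentration series.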

Test [5] deals with Muscarinic acetylcholine receptor M2 (Homo sapiens) (UniProt P08172). The experiment in a line: NVS_GPCR_hM2: NovaScreen (NVS) G Protein-Coupled Receptor Assay for human Muscarinic, M2 Receptor (AID 2283273). In outline:
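Filter-based radiodetection read bound radioligand 1 h after dosing CHO-derived membrane protein. Single-concentration duplicates (25 uM) first, then concentration-response for actives; signal loss versus DMSO scored.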

In test [6] the target is Type-1 angiotensin II receptor (Homo sapiens) (UniProt P30556). The experiment in a line: NVS_GPCR_hAT1: NovaScreen (NVS) G Protein-Coupled Receptor Assay for human Angiotensin II receptor type 1 (AT1) (AID 2283263). In outline:
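Hits from a 25 uM duplicate screen (threshold e.g. 30% inhibition) were run in concentration-response with 50 uM top concentration. Displacement of specific radioligand from KAN-TS membrane preparations measured after 3 h by filter scintillation, DMSO as baseline.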

The target of test [7] is human Leukotriene B4 Receptor 1 (LTB4-BLT1), LTB4R (gene 1241) (UniProt Q15722). The experiment in a line: NVS_GPCR_hLTB4_BLT1: NovaScreen (NVS) G Protein-Coupled Receptor Assay for human Leukotriene B4 Receptor 1 (LTB4-BLT1) (AID 2283271). The essentials:
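Cell-free human neutrophil receptor preparation, 1 h exposure, radioligand binding read by filter scintillation counting. Single 25 uM duplicate screen, then concentration series topping at 50 uM; binding loss scored against DMSO baseline.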

Test [8] has as its target rat Serotonin, 5-Hydroxytryptamine Receptor 1 (5HT1), Non-Selective Binding, Htr1a (gene 24473) (UniProt P19327). The experiment in a line: NVS_GPCR_r5HT1_NonSelective: NovaScreen (NVS) G Protein-Coupled Receptor Assay for rat Serotonin, 5-Hydroxytryptamine Receptor 1 (5HT1), Non-Selective Binding (AID 2283286). The essentials:
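Binding of a radioligand to rat cortex membranes is read by filtration and scintillation counting after 1 h. Compounds were screened at 25 uM in duplicate. Actives were then titrated to a top of 50 uM. DMSO is the baseline.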

The test system of test [9] is rabbit Platelet Activating Factor Receptor (PAF), gene 100354046. The experiment in a line: NVS_GPCR_rabPAF: NovaScreen (NVS) G Protein-Coupled Receptor Assay for rabbit Platelet Activating Factor Receptor (PAF) (AID 2283287). The essentials:
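Rabbit platelet membrane preparation; radioligand displacement read by filter-based scintillation counting 1 h after dosing, loss of signal versus DMSO. Primary screen in duplicate at 25 uM, actives followed up in concentration series.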

The target of test [10] is Neuropeptide Y receptor type 2 (Homo sapiens) (UniProt P49146). Kind of test: NVS_GPCR_hNPY2: NovaScreen (NVS) G Protein-Coupled Receptor Assay for human Neuropeptide Receptor Y2 (NPY2) (AID 2283277). The essentials:
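Chemicals were first tested in duplicate at 25 uM, then actives in singleton concentration series to 50 uM. Tracer binding to SK-N-MC-derived protein measured cell-free after 1 h via filter scintillation; signal loss relative to DMSO.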

Test [11] has as its target Muscarinic acetylcholine receptor M3 (Homo sapiens) (UniProt P20309). Kind of test: NVS_GPCR_hM3: NovaScreen (NVS) G Protein-Coupled Receptor Assay for human Muscarinic, M3 Receptor (AID 2283272). In outline: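 Radioligand displacement binding on human M3 receptor in CHO-derived membranes, 1 h incubation, filter-based scintillation counting. Primary screen in duplicate at 25 uM; actives followed up in concentration series; loss of signal versus DMSO.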

Test [12] concerns the target human Muscarinic, M4 Receptor, CHRM4 (gene 1132) (UniProt P08173). The experiment in a line: NVS_GPCR_hM4: NovaScreen (NVS) G Protein-Coupled Receptor Assay for human Muscarinic, M4 Receptor (AID 2283274). The essentials: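 Filter-based scintillation counting of radioligand bound to CHO-expressed human M4 preparations after 1 h; loss of signal fitted versus DMSO. Initial duplicate testing at 25 uM, concentration-response follow-up for actives.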

Test [13] addresses human Neurotensin Receptor (NTS), NTSR1 (gene 4923) (UniProt P30989). Kind of test: NVS_GPCR_hNTS: NovaScreen (NVS) G Protein-Coupled Receptor Assay for human Neurotensin Receptor (NTS) (AID 2283279). In outline: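 Compounds competed with a radiolabelled ligand for binding to CHO-derived human neurotensin receptor; bound signal counted after filtration, 1 h. Screened first at a single concentration of 25 uM in duplicate, then concentration series to 50 uM maximum for actives.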

Test [14] concerns the target human Neurokinin, NK2 Receptor, TACR2 (gene 6865) (UniProt P21452). The experiment in a line: NVS_GPCR_hNK2: NovaScreen (NVS) G Protein-Coupled Receptor Assay for human Neurokinin, NK2 Receptor (AID 2283278).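 Also: actives reduce bound radioligand signal relative to DMSO baseline.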 In outline:
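CHO-derived membrane protein, radioligand displacement, filter scintillation read at 4 h post-dose. Single-point 25 uM in duplicate, then concentration series for actives; DMSO as negative control.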

The target of test [15] is mouse Cholecystokinin, CCK1 Receptor (CCKA), Cckar (gene 12425) (UniProt O08786). Kind of test: NVS_GPCR_mCCKAPeripheral: NovaScreen (NVS) G Protein-Coupled Receptor Assay for mouse Cholecystokinin, CCK1 Receptor (CCKA) (AID 2283285). The essentials: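 Chemicals were first screened in duplicate at 25 uM, with those meeting threshold (e.g., 30% inhibition) retested in singleton concentration series to 50 uM maximum. Binding of radioligand to mouse pancreatic membranes was read after 2 h by filtration and scintillation counting.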

Test [16] addresses human Thromboxane A2 Receptor (TXA2), TBXA2R (gene 6915) (UniProt P21731). The experiment in a line: NVS_GPCR_hTXA2: NovaScreen (NVS) G Protein-Coupled Receptor Assay for human Thromboxane A2 Receptor (TXA2) (AID 2283282).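 Also: actives reduce bound radioligand signal relative to DMSO baseline.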 In outline: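 Human platelet membranes tested for radioligand displacement by filtration and scintillation counting 1 h post-dose. Screened in duplicate at 25 uM; activity fitted as signal loss relative to DMSO.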

The target of test [17] is human Neuropeptide Receptor Y1 (NPY1), NPY1R (gene 4886) (UniProt P25929). Kind of test: NVS_GPCR_hNPY1: NovaScreen (NVS) G Protein-Coupled Receptor Assay for human Neuropeptide Receptor Y1 (NPY1) (AID 2283276). The essentials:
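Displacement of specific radioligand from NPY1 receptor of SK-N-MC origin, read by filtration and scintillation after 1 h. Compounds first tested at 25 uM in duplicate, then actives in concentration series; signal loss relative to DMSO.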

Inconclusive results are not listed. Calls of active or inactive are those of the source. The calls were made as follows: active = hit-call score of the fitted dose curve at least 0.9, where 1 is the maximum; inconclusive = response in the unintended direction; inactive = score below 0.9.

As usually defined, the AC50 is the concentration at which the activity in the assay is half-maximal.

human Neurokinin, NK2 Receptor, TACR2 (gene 6865), sequence (P21452 whole entry, looked up): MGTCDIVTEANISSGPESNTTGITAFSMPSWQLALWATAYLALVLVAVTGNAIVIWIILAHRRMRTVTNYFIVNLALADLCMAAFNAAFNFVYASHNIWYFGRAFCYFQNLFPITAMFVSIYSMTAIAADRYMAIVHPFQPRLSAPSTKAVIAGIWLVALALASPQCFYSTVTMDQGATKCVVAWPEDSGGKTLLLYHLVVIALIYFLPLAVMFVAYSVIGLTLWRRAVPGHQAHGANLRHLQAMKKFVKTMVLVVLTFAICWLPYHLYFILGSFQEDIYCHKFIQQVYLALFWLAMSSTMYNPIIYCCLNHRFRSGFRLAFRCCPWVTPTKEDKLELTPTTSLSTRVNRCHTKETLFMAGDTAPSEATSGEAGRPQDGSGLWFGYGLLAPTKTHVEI
mouse Cholecystokinin, CCK1 Receptor (CCKA), Cckar (gene 12425), sequence (O08786 whole entry, looked up): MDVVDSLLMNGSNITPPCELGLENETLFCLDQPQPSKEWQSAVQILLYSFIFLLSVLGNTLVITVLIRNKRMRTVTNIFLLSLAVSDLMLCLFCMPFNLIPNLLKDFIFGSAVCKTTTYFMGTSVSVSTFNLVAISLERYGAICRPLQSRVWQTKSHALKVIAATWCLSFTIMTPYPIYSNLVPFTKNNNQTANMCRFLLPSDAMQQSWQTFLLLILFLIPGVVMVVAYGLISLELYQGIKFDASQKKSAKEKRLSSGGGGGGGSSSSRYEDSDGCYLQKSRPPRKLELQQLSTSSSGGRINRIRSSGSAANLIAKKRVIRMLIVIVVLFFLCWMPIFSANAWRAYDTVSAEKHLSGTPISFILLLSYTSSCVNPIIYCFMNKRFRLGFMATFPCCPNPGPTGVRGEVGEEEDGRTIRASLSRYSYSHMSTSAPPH
human Leukotriene B4 Receptor 1 (LTB4-BLT1), LTB4R (gene 1241), sequence (Q15722 whole entry, looked up): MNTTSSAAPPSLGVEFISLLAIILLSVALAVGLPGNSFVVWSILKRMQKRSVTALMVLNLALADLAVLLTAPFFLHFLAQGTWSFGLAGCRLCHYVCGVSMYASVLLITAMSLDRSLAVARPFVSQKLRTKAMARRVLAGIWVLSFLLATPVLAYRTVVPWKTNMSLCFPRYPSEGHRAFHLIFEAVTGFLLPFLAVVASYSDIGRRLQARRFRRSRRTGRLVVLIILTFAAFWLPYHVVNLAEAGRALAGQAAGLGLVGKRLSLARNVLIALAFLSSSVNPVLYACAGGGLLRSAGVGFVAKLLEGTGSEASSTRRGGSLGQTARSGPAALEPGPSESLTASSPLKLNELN
human Muscarinic, M4 Receptor, CHRM4 (gene 1132), sequence (P08173 whole entry, looked up): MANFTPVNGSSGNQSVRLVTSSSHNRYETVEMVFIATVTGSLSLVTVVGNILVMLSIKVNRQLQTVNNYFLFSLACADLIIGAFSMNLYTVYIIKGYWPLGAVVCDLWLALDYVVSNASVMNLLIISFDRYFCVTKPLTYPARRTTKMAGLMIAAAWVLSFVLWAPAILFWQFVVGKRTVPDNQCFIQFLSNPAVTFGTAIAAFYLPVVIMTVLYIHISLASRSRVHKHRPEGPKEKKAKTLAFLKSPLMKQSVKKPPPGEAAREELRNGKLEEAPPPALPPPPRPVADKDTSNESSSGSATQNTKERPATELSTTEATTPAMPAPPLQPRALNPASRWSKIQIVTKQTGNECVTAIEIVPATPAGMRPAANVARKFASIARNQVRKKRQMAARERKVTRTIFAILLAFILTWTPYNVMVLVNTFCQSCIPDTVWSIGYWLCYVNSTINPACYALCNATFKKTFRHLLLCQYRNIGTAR
Muscarinic acetylcholine receptor M3 (Homo sapiens), sequence (P20309 whole entry, looked up): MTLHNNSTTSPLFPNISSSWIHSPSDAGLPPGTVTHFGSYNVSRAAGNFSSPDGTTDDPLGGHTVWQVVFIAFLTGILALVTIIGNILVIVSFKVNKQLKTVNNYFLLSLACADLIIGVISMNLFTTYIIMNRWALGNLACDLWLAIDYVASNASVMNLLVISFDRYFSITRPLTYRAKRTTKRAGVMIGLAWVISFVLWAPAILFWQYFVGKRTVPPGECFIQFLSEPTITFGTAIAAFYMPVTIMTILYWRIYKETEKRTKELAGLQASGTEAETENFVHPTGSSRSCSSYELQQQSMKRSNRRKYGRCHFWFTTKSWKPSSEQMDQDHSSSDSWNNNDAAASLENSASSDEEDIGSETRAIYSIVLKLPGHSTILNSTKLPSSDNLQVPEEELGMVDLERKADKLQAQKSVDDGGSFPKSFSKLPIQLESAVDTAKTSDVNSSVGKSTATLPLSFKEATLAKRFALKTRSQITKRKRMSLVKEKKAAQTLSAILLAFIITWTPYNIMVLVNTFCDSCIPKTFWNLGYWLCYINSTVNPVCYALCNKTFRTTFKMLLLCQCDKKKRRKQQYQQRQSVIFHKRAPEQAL
Muscarinic acetylcholine receptor M2 (Homo sapiens), sequence (P08172 whole entry, looked up): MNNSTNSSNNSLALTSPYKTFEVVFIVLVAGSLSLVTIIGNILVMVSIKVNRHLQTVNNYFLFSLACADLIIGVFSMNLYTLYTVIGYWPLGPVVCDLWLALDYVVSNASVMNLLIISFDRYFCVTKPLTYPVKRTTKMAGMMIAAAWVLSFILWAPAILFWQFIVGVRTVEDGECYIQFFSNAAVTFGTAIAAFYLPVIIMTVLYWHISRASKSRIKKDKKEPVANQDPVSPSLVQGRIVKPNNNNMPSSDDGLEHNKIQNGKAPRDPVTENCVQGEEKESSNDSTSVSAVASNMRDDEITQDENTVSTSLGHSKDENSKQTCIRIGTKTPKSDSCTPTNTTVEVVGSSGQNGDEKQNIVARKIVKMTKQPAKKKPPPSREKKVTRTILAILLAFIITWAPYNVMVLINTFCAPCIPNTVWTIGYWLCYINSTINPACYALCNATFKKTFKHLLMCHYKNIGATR
Muscarinic acetylcholine receptor M1 (Homo sapiens), sequence (P11229 whole entry, looked up): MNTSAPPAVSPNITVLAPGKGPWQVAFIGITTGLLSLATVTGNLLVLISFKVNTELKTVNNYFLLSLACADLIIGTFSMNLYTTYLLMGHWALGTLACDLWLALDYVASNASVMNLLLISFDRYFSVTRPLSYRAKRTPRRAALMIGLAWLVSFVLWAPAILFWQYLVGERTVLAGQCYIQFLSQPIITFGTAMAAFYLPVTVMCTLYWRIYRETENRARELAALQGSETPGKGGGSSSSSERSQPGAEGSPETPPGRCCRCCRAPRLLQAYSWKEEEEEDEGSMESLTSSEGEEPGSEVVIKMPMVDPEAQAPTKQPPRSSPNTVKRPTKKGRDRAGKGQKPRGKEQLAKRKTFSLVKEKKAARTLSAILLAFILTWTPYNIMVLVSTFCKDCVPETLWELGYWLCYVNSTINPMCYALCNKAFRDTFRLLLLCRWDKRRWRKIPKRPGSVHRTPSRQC
human Neurotensin Receptor (NTS), NTSR1 (gene 4923), sequence (P30989 whole entry, looked up): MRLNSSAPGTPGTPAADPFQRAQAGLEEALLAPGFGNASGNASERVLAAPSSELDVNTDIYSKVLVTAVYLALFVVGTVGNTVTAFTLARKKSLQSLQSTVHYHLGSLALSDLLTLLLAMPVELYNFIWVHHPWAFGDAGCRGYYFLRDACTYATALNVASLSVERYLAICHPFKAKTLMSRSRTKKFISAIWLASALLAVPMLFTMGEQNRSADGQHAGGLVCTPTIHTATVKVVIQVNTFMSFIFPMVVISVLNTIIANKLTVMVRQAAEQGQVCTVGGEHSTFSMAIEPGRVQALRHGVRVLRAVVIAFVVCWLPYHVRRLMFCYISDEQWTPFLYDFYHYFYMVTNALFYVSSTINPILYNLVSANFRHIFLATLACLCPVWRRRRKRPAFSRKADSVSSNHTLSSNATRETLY
rat Serotonin, 5-Hydroxytryptamine Receptor 1 (5HT1), Non-Selective Binding, Htr1a (gene 24473), sequence (P19327 whole entry, looked up): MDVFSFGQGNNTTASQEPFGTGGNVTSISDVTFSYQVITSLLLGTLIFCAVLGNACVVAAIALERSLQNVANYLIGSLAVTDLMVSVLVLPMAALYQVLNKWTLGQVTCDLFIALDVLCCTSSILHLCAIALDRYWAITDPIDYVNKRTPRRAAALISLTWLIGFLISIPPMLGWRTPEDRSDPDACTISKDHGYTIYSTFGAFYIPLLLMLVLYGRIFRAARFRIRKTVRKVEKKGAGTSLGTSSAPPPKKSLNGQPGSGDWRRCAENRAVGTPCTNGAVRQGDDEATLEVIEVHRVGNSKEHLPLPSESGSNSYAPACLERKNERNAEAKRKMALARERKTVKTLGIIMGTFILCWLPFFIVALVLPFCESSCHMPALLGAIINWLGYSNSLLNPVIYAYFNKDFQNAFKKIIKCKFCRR
Neuropeptide Y receptor type 2 (Homo sapiens), sequence (P49146 whole entry, looked up): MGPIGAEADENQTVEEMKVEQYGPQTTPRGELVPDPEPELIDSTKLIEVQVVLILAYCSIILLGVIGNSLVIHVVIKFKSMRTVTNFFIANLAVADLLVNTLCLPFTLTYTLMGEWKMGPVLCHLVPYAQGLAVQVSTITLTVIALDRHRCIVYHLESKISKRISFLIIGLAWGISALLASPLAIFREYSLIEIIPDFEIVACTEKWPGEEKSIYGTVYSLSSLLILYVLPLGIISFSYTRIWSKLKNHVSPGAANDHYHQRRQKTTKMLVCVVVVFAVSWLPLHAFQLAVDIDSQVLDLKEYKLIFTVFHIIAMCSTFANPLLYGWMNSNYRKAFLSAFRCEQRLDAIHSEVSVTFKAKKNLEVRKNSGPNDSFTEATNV
D(1A) dopamine receptor (Homo sapiens), sequence (P21728 whole entry, looked up): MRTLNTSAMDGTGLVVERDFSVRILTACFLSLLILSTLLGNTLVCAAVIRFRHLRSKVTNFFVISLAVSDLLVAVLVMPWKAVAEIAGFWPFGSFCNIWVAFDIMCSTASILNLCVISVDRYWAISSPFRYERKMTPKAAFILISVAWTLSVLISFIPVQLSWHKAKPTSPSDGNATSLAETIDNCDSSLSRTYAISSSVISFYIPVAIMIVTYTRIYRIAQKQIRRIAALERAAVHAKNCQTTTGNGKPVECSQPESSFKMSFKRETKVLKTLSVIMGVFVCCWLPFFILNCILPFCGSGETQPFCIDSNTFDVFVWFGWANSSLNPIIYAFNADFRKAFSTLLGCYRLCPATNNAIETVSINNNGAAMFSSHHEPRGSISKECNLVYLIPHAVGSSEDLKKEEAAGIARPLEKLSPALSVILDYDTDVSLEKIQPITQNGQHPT

In the case of `COC(=O)NS(=O)(=O)c1ccc(N)cc1`, in test [1], the result was inactive.

With `N#Cc1c[nH]cc1-c1cccc2c1OC(F)(F)O2`, the compound was called inactive in test [2] and in test [1].

For the compound `CCOP(=O)(OCC)Oc1nc(Cl)c(Cl)cc1Cl`, the compound was classed as inactive in test [3], in [4] and in [5].

On to `COC(=O)N(C(=O)N1CO[C@@]2(C(=O)OC)Cc3cc(Cl)ccc3C2=N1)c1ccc(OC(F)(F)F)cc1`, for which the call in [6] and in test [7] was inactive.

Turning to `CC1(C)CCC(=Cc2ccc(Cl)cc2)C1(O)Cn1cncn1` (stereo not drawn), the outcome in [8] was inactive.

For the compound `Nc1c(Cl)c(Cl)nc(C(=O)O)c1Cl`, the outcome in test [9] was inactive.

For `N#CN=C1SCCN1Cc1ccc(Cl)nc1`, in test [10], the compound was classed as inactive.

Regarding `Cc1cc(C)nc(Nc2ccccc2)n1`, the results for the AC50 in test [11], in test [5] and in test [12] were 12.4 µM (active), 4.96 µM (active) and 14.9 µM (active), respectively.

Regarding `COc1cc(Cl)c(OC)cc1Cl`, the compound was classed as inactive in [8].

Turning to `O=C(Nc1ccccc1-c1ccc(Cl)cc1)c1cccnc1Cl`, the outcome in test [13] was inactive.

With `CCSC(=O)N1CCCCCC1`, the AC50 in test [11] was 8.57 µM (active); in [5] it was 6.85 µM (active); in test [12], 4.96 µM (active).

As for `COP(=O)(OC)O/C(C)=C/C(=O)N(C)C`, the call in test [13] was inactive.

Take `CC1(C)C(C(=O)OC(C#N)c2cccc(Oc3ccccc3)c2)C1(C)C` (stereo not drawn): the compound was called inactive in test [14] and in test [15].

With `CCOC(=O)C(C)OC(=O)c1cc(Oc2ccc(C(F)(F)F)cc2Cl)ccc1[N+](=O)[O-]` (stereo not drawn), the compound was classed as inactive in test [15].

In the case of `COCC(=O)N(c1c(C)cccc1C)C(C)C(=O)OC` (stereo not drawn), the compound was called inactive in [9].

Regarding `Cc1c(COC(=O)[C@@H]2[C@H](/C=C(\Cl)C(F)(F)F)C2(C)C)cccc1-c1ccccc1`, the result in test [14] was inactive.

Take `CC1(C)CON(Cc2ccccc2Cl)C1=O`: the result in [9] was inactive.

For `CCNC(=O)NC(=O)C(C#N)=NOC`, in [12], the outcome was inactive.

For the compound `N#Cc1c(Cl)cccc1Cl`, in test [12], the compound was classed as inactive.

Regarding `CCCC(=NOCC)C1=C(O)CC(CC(C)SCC)CC1=O` (stereo not drawn), in test [9], the outcome was inactive.

On to `CCOc1nc(F)cc2nc(S(=O)(=O)Nc3c(Cl)cccc3Cl)nn12`, for which the compound was classed as inactive in [14].

Consider `CCN(CC)C(=O)C(C)Oc1cccc2ccccc12` (stereo not drawn), for which the result in [16] was inactive.

Regarding `CC(C)N1C(=O)N(c2ccccc2)CSC1=NC(C)(C)C`, in test [9], the result was inactive.

Regarding `CCNP(=S)(OC)O/C(C)=C/C(=O)OC(C)C` (stereo not drawn), the result in test [5] and in [10] was inactive.

Consider `CCCCC(O)(Cn1cncn1)c1ccc(Cl)cc1Cl` (stereo not drawn), for which the compound was classed as inactive in test [7], in test [5], in test [17] and in test [15].

For the compound `CS(=O)(=O)c1cc(C(F)(F)F)ccc1C(=O)c1cnoc1C1CC1`, the AC50 in [9] is 19.1 µM (active).

In the case of `CC(C)(C)C(=O)C(Oc1ccc(Cl)cc1)n1cncn1` (stereo not drawn), the AC50 was 11.8 µM (active) in [7] and 4.96 µM (active) in [5]. Also, the compound was classed as inactive in [11] and in test [12].

The values are drawn from PubChem BioAssay (EPA / NIEHS).
